Measurements reported in PubChem BioAssay (Tox21).
Records with an inconclusive call do not appear. Calls of active or inactive are those of the source. Calls come from the whole dose curve; as a rule, active = well fitted inhibition curve with a large enough effect in the signal ratio in the repeat runs (not every such curve was filed as active); inconclusive = weak or mixed curves; inactive = flat fitted curve, though single readings scatter; the % refers to the signal ratio.

What follows are compounds tested against Progesterone receptor (Homo sapiens) (UniProt P06401) (assay: qHTS assay to identify small molecule antagonists of the progesterone receptor (PR) signaling pathway (AID 1346795)). Conditions: PR-UAS-bla HEK293T, beta-lactamase FRET ratio, 16 h; series mostly up to 92.4 µM; activity change, negative = inhibition: at the top concentration.
Chain of Progesterone receptor (Homo sapiens) (P06401 whole entry, looked up): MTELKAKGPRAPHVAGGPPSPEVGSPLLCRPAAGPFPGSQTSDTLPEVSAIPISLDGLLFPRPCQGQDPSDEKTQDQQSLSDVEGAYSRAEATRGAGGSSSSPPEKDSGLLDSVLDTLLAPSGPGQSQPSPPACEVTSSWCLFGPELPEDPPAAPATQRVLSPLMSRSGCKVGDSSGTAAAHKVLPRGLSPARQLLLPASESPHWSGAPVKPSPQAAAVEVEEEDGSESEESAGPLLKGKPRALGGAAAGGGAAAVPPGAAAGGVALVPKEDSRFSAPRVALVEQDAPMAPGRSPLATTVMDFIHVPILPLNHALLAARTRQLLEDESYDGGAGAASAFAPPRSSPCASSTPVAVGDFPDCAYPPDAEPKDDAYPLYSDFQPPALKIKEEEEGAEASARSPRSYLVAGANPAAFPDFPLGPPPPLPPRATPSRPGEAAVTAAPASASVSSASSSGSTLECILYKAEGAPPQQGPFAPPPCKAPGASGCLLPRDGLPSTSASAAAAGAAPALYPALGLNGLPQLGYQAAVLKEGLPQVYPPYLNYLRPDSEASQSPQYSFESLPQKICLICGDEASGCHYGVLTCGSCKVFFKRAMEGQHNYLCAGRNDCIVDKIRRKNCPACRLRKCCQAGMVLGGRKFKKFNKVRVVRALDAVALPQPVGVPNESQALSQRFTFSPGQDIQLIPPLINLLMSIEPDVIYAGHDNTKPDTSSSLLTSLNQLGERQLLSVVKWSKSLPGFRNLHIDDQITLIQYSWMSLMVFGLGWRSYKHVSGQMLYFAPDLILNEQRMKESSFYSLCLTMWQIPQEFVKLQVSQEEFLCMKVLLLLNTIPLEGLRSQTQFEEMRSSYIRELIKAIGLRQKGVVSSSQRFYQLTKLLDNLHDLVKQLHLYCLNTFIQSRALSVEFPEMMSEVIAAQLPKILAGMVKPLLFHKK
Excerpt: National Center for Advancing Translational Sciences [NCATS]
NIH Chemical Genomics Center [NCGC]
U.S. Environmental Protection Agency [EPA]
National Institutes of Environmental Health Sciences [NIEHS]
National Toxicology Program [NTP]
U.S. Food and Drug Administration [FDA]
Progesterone receptor (PR), a nuclear hormone receptor, plays an important role in development, metabolic homeostasis and reproduction. […] Endocrine disrupting chemicals (EDCs) and their interactions with steroid hormone receptors like PR causes disruption of normal endocrine function. To identify the compounds that inhibit PR signaling, a PR-UAS-bla GripTite cell line i.e. PR-UAS-bla HEK293T (Invitrogen, Carlsbad, CA, USA) containing a beta-lactamase reporter gene under the control of an Upstream Activator Sequence (UAS) was used to screen Tox21 10K compound library.
Tox21 Assay Protocol Summary:
PR-UAS-bla HEK293T cells were dispensed at 3,000 cells/4 uL of assay medium containing 2% charcoal stripped FBS per well into black wall/clear-bottom 1536-well plates using a Multidrop Combi (ThermoFisher Scientific, Waltham, MA) dispenser. After the assay plates were incubated at a 37C and 5% CO2 for 6 hr, 23 nL of compounds dissolved in DMSO, positive controls or DMSO only was transferred to the assay plate by a Pintool station (Kalypsys, San Diego, CA), followed by addition of 1 uL (1nM as final concentration) of Promegestone (R5020) in assay medium using a BioRAPTR FRD (Flying Reagent Dispenser, Aurora Discovery, San Diego, CA). The plates were incubated at 37C and 5% CO2 for 16 hr. Then 1 uL of LiveBLAzer B/G FRET substrate was added using a FRD. After the plates were incubated at room temperature for 2 hours, fluorescence intensity was measured by an Envision plate reader (PerkinElmer, Shelton, CT).
% is set by controls: 0 for no effect and ±100 for the full control effect; potency is the fitted concentration of half-maximal effect.

Structure (SMILES)	activity change, negative = inhibition	Potency
c1ccc(C[n+]2cccc3ccccc32)cc1	-8.24% (inactive)	
CC(C)=CCC/C(C)=C/CC/C(C)=C/CCC(=O)OC/C=C(\C)CCC=C(C)C	8.42% [at 42.5 µM] (inactive)	
O=C1Cc2cc(Cl)ccc2N1	-5.08% [at 42.5 µM] (inactive)	
O=c1[nH]c2ccc(Cl)cc2o1	-13.7% (inactive)	
CC(CO)CO	3.53% (inactive)	
C[C@]12CC[C@@H]3c4ccc(O)cc4CC[C@H]3[C@@H]1CC[C@@H]2OC(=O)CCC1CCCC1		0.386 µM (active)
COC(=O)CCS	-1.34% (inactive)	
C=C(C)CCCC(C)CCO (stereo not given)	-7.23% (inactive)	
Clc1cc(Cl)nc(Cl)n1	-6.42% (inactive)	
Cc1ccccc1N=C(N)Nc1ccccc1C	5.49% (inactive)	
NCCNCCO	-0.0389% (inactive)	
CCn1cc(C(=O)O)c(=O)c2cc(F)c(N3CCNCC3)cc21	2.15% [at 42.5 µM] (inactive)	
CCCCN(CCCC)C(C(N)=O)c1ccc(OC)cc1 (stereo not given)	-18.1% [at 42.5 µM] (inactive)	
CN(C(=O)CN(CCO)CC(=O)N(C)C(C)(C)Cc1ccccc1)C(C)(C)Cc1ccccc1	-7.17% [at 42.5 µM] (inactive)	
CC(=O)c1cc2ccccc2s1	-1.37% [at 42.5 µM] (inactive)	
O=[N+]([O-])c1cc(C2CCCCC2)c(O)c([N+](=O)[O-])c1		24.3 µM (active)
CC(C)(c1ccccc1)c1ccccc1	10.8% (inactive)	
O=C(O)CCc1nc(-c2ccccc2)c(-c2ccccc2)o1	-3.95% [at 42.5 µM] (inactive)	
C=C(C)[C@@H]1CCC2=CCC[C@@H](C)[C@]2(C)C1	-27.4% (inactive)	
N#CCc1ccc(Cl)cc1Cl	9.21% (inactive)	

Structure (SMILES)	activity change, negative = inhibition	Potency
CC1(C)[C@@H](OC(=O)CCC(=O)O)CC[C@]2(C)[C@H]3C(=O)C=C4[C@@H]5C[C@@](C)(C(=O)O)CC[C@]5(C)CC[C@@]4(C)[C@]3(C)CC[C@@H]12	-14.1% [at 42.5 µM] (inactive)	
COc1cc(C(=O)NCCCCCC(=O)O)cc(OC)c1OC	11.9% [at 42.5 µM] (inactive)	
Cc1cscn1	-0.397% (inactive)	
CCC(C)COC(C)=O (stereo not given)	-0.443% (inactive)	
CCOC(=O)c1ccc(I)cc1	0.322% (inactive)	
CC(=O)OCCN(CCOC(C)=O)c1ccc(N=Nc2ccc([N+](=O)[O-])cc2C#N)cc1	-22.2% (inactive)	
Oc1cccc(O)c1O	-6.2% (inactive)	
Oc1ccc(Cl)c2cccnc12		3.76 µM (active)
CC1(C)S[C@@H]2[C@H](NC(=O)C(c3ccccc3)S(=O)(=O)O)C(=O)N2[C@H]1C(=O)O (stereo not given in full)	10.4% [at 42.5 µM] (inactive)	
O=C(O)CCC(=O)C(=O)O	2.13% (inactive)	
CC(C)C=O	-0.0292% (inactive)	
O=C1C(=O)c2ccccc2C(O)=C1C1CCC(c2ccc(Cl)cc2)CC1 (stereo not given)	-15.6% [at 42.5 µM] (inactive)	
CCOC(=O)c1ccc(OCCN2C[C@H](O)[C@@H](O)[C@H](O)[C@H]2CO)cc1	2.77% [at 42.5 µM] (inactive)	
Nc1cccc2c1CN(C1CCC(=O)NC1=O)C2=O (stereo not given)	-1.06% [at 42.5 µM] (inactive)	
C=C1c2cccc(O)c2C(O)=C2C(=O)[C@]3(O)C(O)=C(C(N)=O)C(=O)[C@@H](N(C)C)[C@@H]3[C@@H](O)[C@H]12	-7.93% [at 42.5 µM] (inactive)	
O=C(OCC(O)CO)c1ccccc1Nc1ccnc2cc(Cl)ccc12 (stereo not given)		21.1 µM (active)
O=[N+]([O-])c1ccc(Nc2ccc(Nc3ccccc3)c(S(=O)(=O)O)c2)c([N+](=O)[O-])c1	14% (inactive)	
C=C(C)C(=O)OCCOCCOC(=O)C(=C)C	8.15% (inactive)	
CCC(=O)OC	4.48% (inactive)	
O[C@@H]1CO[C@H]2[C@@H]1OC[C@@H]2O	6.65% [at 42.5 µM] (inactive)	
